Test results published in PubChem BioAssay (NCI).
About 83,000 compounds went through this panel and 20% of them were active in at least one assay; those are over-represented in the sample as a whole.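 How to read the values: 0–100, growth inhibition (40 = 60% inhibited); 0, no net growth; -100 to 0, cell death (-40 = 40% of starting cells died; -100 = all dead).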 Values without a mark were called inactive. Active and inactive are the calls of the source. The calls were made as follows: active = growth percent below 10; inactive = the rest.

Tests used:
Assay in all cases: NCI-60 one-dose screen, 48 h (100 = growth as untreated, 0 = no growth, -100 = all killed)
Details in all cases: 10 µM unless noted
[1] = tested on: T-47D breast
[2] = tested on: BT-549 breast
[3] = tested on: MDA-MB-435 melanoma
[4] = tested on: SW-620 colon
[5] = tested on: MCF7 breast
[6] = tested on: HCT-116 colon
[7] = tested on: HCC-2998 colon
[8] = tested on: KM12 colon

Row | SMILES | growth [1] | growth [2] | growth [3] | growth [4] | growth [5] | growth [6] | growth [7] | growth [8]
1 | COc1cc2ncnc(Oc3ccc(NC(=O)Nc4ccc(CN5CCOCC5)c(C(F)(F)F)c4)c4ccccc34)c2cc1OC | 10.3% | 25.2% | 6.39% (active) | 24.8% | 8.45% (active) | 17.4% | 75.9% | 6.26% (active)
2 | OC(COc1ccccc1Cl)CN1CCN(c2ccc(Cl)cc2)CC1 (centres undefined) | 101% | 89.9% | 105% | 108% | 90.2% | 96.4% | 102% | 100%
3 | COc1ccc(C(=O)NC(=O)Nc2ccc3c(c2)NC(=O)/C3=C\c2[nH]c(C)c(CCC(=O)O)c2C)c(F)c1 | 21.5% | 11.2% | 53.8% | 38.5% | 45.3% | 28.3% | 46.8% | 15.5%
4 | CCn1cc(/C=C2\Oc3cc(OCC#N)ccc3C2=O)c2cc(OC)ccc21 | 48.4% | 52.6% | -20.7% (active) | 28% | 20.6% | 12.4% | 55.6% | 23.6%
5 | COc1cc(/C=C/C(=O)c2c(C)n([O-])c3cc(C)c(C)cc3[n+]2=O)cc(OC)c1OC | 51.8% | 23% | 45.8% | 50.1% | 11.1% | 42.6% | 85.5% | 69.8%
6 | CCc1cccc(C)c1NC(=O)c1sc2nc3c(cc2c1N)CCCCC3 | 46.7% | 58.3% | -16.9% (active) | 23.8% | 18.9% | 21.1% | 54.7% | 23%
7 | c1ccc([Se]CCCN2CCN(CCC[Se]c3ccccc3)CC2)cc1 | 111% | 125% | -44.2% (active) | 101% | 110% | 74.5% | 115% | 109%
8 | CCNc1ncnc2n[nH]nc12 | 99.2% | 94% | 99.5% | 95.8% | 98.3% | 98.8% | 106% | 105%
9 | NS(=O)(=O)c1ccc(CCN2C(=O)/C(=C\c3ccc(Cl)cc3)C=C2c2ccc(Oc3ccccc3)cc2)cc1 | 66.7% | 92.2% | 78.8% | 83% | 39.3% | 65% | 89% | 62.4%
10 | O=C(Nc1ccc(F)cc1)Nc1ccc(Br)c(C(F)(F)F)c1 | -4.72% (active) | 15.5% | 6.46% (active) | 19.8% | 1.94% (active) | 4.58% (active) | 11.8% | 13.8%
11 | COc1ccc2c(c1)C(=O)/C(=C/c1cccc(OCC(=O)c3ccccc3)c1)O2 | -31.7% (active) | -15.9% (active) | 38% | -82.7% (active) | 32% | 0.433% (active) | -71.2% (active) | 71.7%
12 | Cc1ccc(-c2cn3cc([N+](=O)[O-])ccc3n2)cc1 | 46.6% | 53.9% | 70.8% | 100% | 34.8% | 70.3% | 88% | 91.4%
13 | Nc1ncc(-c2ccc3ncnc(Nc4cncc(Cl)c4)c3c2)cn1 | -7.28% (active) | 64.2% | 75.1% | 95.8% | 37.8% | 82.4% | 79.7% | 82.5%
14 | C#CC(=O)/C=C/CCCCCCC#CC(=O)CCC(=O)C#CCCCCCC/C=C/C(=O)C#C | 24.8% | -15.3% (active) | -33.6% (active) | 8.47% (active) | 21.6% | -7.8% (active) | 63.9% | 49.2%
15 | CC1OC(n2c3ccccc3c3c4c(c5c6ccccc6[nH]c5c32)C(=O)N(CCN[C@@H]2CCC[C@H]2N)C4=O)CC(O)C1O (some centres undefined) | 19.6% | 23.8% | 18.4% | 5.32% (active) | -34% (active) | 9.41% (active) | -9.5% (active) | 14.7%
16 | COc1ccc(/C=C/C(=O)c2ccc(Oc3ncnc4ccccc34)cc2)cc1OC | 52.3% | 60.6% | 39.1% | 32.2% | 8.88% (active) | -42.6% (active) | 29.1% | 22.6%
17 | CC1(C)N=C(N)N=C(N)N1c1cccc(CCCCc2ccccc2)c1 | 18.1% | -35.1% (active) | -0.215% (active) | 25.3% | 3.82% (active) | 2.07% (active) | -9.45% (active) | -42.8% (active)
18 | COc1ccc2c(-c3ccc(F)cc3)c(C#N)c(=NC(C)=O)oc2c1 | 55.8% | 29.1% | -3.09% (active) | 23% | 21.4% | 25% | 60.3% | 30.3%
19 | COc1ccc(-c2cnc(-c3ccc(F)cc3)[nH]2)cc1 | 86.9% | 314% | -6.97% (active) | 18.6% | 26.3% | -68.8% (active) | -10% (active) | 30.6%
20 | COc1cccc(-c2nc3sccn3c2-c2ccnc(NCCNC(=O)c3ccccc3)n2)c1 | 61.9% | 85.1% | 55.2% | 114% | 81.7% | 81.8% | 114% | 87.8%
21 | O=C1OC(N(Cc2ccc(Cl)cc2)c2ccccc2)c2ccccc21 (centres undefined) | 89.2% | 103% | 109% | 101% | 94.9% | 97% | 102% | 98.2%
22 | O=C(c1cc(-c2ccc(Cl)cc2)nc2ccccc12)N1N=C(c2ccccc2)CC1c1cc(-c2ccccc2)nn1-c1ccccc1 (centres undefined) | 75.5% | 84.9% | 83.4% | 80.6% | 76.3% | 68.1% | 89.5% | 68.6%
23 | CN1CCN(Cn2nc(-c3cc(Cl)cc(Cl)c3Cl)n(/N=C/c3ccc(Cl)cc3)c2=S)CC1 | 94.9% | 102% | 107% | 110% | 95.5% | 89.4% | 103% | 107%
24 | CC(CCC(=O)O)[C@H]1CCC2C3C(=O)C[C@@H]4CC(=O)CC[C@]4(C)C3CC(=O)[C@@]21C (some centres undefined) | 97% | 112% | 96.5% | 98.7% | 105% | 112% | 103% | 108%
25 | OCc1cn(-c2ccc(Cl)cc2)nc1-c1ccc(O)cc1 | 85.3% | 86.1% | 88.9% | 112% | 90.4% | 96.9% | 103% | 90.9%
26 | COc1ccc(-c2ccc(NC(=O)Nc3cccc(C(F)(F)F)c3)c(C)n2)cc1 | 26.5% | 66.4% | 69.6% | 81% | 41.5% | 26.9% | 81.1% | 45.6%
27 | NS(=O)(=O)c1ccc(Nc2nc(O)c(/C=C3\C=Nc4ccccc43)s2)cc1 | 99.3% | 108% | 107% | 99.6% | 94.2% | 92.7% | 116% | 95.6%
28 | Fc1ccc(/C=N/n2c(-c3cc(Cl)cc(Cl)c3Cl)nn(CNc3ccc(Cl)nn3)c2=S)cc1 | 86% | 114% | 97.9% | 112% | 98.9% | 78.1% | 107% | 97.3%
